# SMARCA2 act – SMARCA2 function activation, primary screen | MG213 cells, MMTV-luciferase reporter, dexamethasone, overnight | actives 1% (n = 370,000) | activation, % at 9.1 µM; in the data active = activation above about 7.8%;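 note: 0% = vehicle wells and 100% = reference activator wells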
# hcDAF12 agonist – activates DAF-12 receptor from parasite H. contortus; HEK293 hcDAF-12 lit1-tk-luc reporter, luminescence; 0% DMSO, 100% Δ7-dafachronic acid; activation, % at 6.8 µM; actives 1.4% (n = 370,000);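 active = activation above the mean of all tested compounds plus 3 SD, cut at about 5.5% in these data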;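 note: 100% = response to 3 µM Δ7-dafachronic acid high control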
# DAX1 inh-1 – NR0B1 (DAX1) inhibition | HEK293 Gal4-DAX1 luciferase reporter, luminescence | inhibition, % at 6.75 µM | actives 0.99% (n = 340,000);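 active = inhibition above the mean over all tested compounds plus 3 SD, cut at about 4.2% in these data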;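 note: 0% = DAX1-transfected cells with DMSO and 100% = empty-vector control cells with DMSO; inhibition shows as a rise in luminescence from relieved DAX1 repression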
# Target sequence (P51843 207-470 limits assumed): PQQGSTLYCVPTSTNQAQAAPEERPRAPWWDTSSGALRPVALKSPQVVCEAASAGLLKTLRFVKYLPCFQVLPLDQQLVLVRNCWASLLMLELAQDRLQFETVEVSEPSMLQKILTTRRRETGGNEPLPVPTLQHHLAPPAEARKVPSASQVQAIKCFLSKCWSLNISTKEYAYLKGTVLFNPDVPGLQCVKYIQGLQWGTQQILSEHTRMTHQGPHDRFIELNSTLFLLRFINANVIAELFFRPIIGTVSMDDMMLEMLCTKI
# ssDAF12 agonist – activates DAF-12 receptor from parasite S. stercoralis | HEK293 ssDAF-12/GRIP1 lit1-tk-luc reporter, luminescence; % of 3 µM dafachronic acid response | activation, % at 6.8 µM | actives 1% (n = 370,000);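 active = activation above the mean over all tested compounds plus 3 SD, cut at about 0.9% in these data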;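 note: 0% = DMSO-only wells and 100% = 3 µM delta7-dafachronic acid wells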
# hgDAF12 agonist – agonists of H. glycines DAF-12 nuclear receptor; actives 1.8% (n = 370,000); HEK293 GAL4-hgDAF12 UAS-luciferase reporter, agonist luminescence; normalized to butyrate control; activation, % at 6.8 µM;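 active = activation above a cutoff set at the mean of all screened compounds plus 3 SD, cut at about 10% in these data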;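 note: 0% = DMSO wells and 100% = sodium butyrate wells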
# DAX1 inh-2 – blocks DAX1 repression of SF-1 activated StAR promoter. inhibition, % at 6.8 µM. actives 1.1% (n = 370,000). HEK293T StAR-luciferase reporter, SF-1/DAX-1 repression relief;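 active = inhibition above the mean over all tested compounds plus 3 SD, cut at about 3.6% in these data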;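 note: 0% = DAX-1 cells with DMSO and 100% = cells lacking DAX-1 with DMSO; higher inhibition means more luminescence from relief of DAX-1 repression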
# LXR ag – activates human LXR-beta, counter-screen for hcDAF-12 agonists. shares compounds with hcDAF12 agonist. HEK293 Gal4-LXR tk-luc reporter, luminescence, 24 h; normalized: DMSO 0%, positive control 100%. activation, % at 6.8 µM. 3,400 tested, under 10 active. AID 743027;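 active = mean percent activation of the reporter above a cutoff set as the average over tested compounds plus their standard deviation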
# Target sequence (P55055 whole entry, looked up, the tested form may be a part): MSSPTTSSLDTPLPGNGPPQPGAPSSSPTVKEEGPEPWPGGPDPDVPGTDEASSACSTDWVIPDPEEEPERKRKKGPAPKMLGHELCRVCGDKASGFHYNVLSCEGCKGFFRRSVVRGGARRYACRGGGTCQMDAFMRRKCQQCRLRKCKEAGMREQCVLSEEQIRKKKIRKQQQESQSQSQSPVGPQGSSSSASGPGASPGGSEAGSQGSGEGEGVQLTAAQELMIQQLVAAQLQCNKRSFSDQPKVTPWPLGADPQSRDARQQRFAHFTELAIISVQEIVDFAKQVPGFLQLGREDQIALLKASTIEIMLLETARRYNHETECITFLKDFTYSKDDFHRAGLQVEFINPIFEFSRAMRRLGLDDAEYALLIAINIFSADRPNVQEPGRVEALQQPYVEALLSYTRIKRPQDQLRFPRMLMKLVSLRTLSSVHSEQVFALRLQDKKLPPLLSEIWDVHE
# hcDAF12 conf – confirmation of H. contortus DAF-12 agonists; actives 61% (n = 3,400); shares compounds with hcDAF12 agonist; AID 743032; activation, % at 6.8 µM; HEK293 hcDAF-12 lit1-tk-luc reporter, luminescence; % of Δ7-dafachronic acid response;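 active = mean activation across triplicate tests above the threshold derived from the earlier primary screen, cut at about 5.5% in these data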;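 note: 0% = DMSO only wells and 100% = 3 µM Δ7-dafachronic acid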
# hgDAF12 conf – hgDAF-12 agonism, confirmation assay | shares compounds with hgDAF12 agonist | HEK293 GAL4-hgDAF12 luciferase reporter, agonist mode; percent of butyrate response | activation, % at 6.8 µM | actives 80% (n = 3,300);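 active = mean activation over triplicate wells above the hit cutoff derived from the earlier primary screen, cut at about 11% in these data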;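 note: 0% = DMSO low control and 100% = 2 mM sodium butyrate high control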
# LXR ag 2 – LXR-beta agonism as DAF-12 counter-screen | shares compounds with hgDAF12 agonist | HEK293 Gal4-LXR luciferase reporter, 24 h | activation, % at 6.8 µM | 3,300 tested, under 10 active;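 active = mean activation of the triplicate above a set limit carried over from the primary screen, none filed active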
# An asterisk follows results filed as active; . = not tested or not shown. Hits are enriched below; roughly 4.8% of the tested compounds scored in any of these assays.
SMILES,SMARCA2 act,hcDAF12 agonist,DAX1 inh-1,ssDAF12 agonist,hgDAF12 agonist,DAX1 inh-2,LXR ag,hcDAF12 conf,hgDAF12 conf,LXR ag 2
COc1ccc2c(c1)[nH]c1c(=O)n(CCC3=CCCCC3)cnc12,-5.1,0.4,-0.5,-0.9,0.8,-0.3,.,.,.,.
c1ccc(Nc2scc(-c3ccccc3)[n+]2Cc2ccco2)cc1,5.7,7.3*,5.1*,0.4,13.7*,2.7,0.9,4.3,15.8*,0.6
COc1ccc(-c2cc3cccc(OC)c3oc2=O)cc1,3.2,7.3*,-1.2,0.5,15.5*,2.9,1.6,7.8*,23.6*,1.2
NC(=O)CNCCC(c1ccccc1)c1ccccc1,2.2,-0.9,-0.6,-1.7,0.4,0.2,.,.,.,.
CC(=O)c1ccc(OCCCC(=O)OCC(=O)Nc2ccc3[nH]c(=O)[nH]c3c2)cc1,-0.4,0.3,-0.5,-0.5,1.1,-0.2,.,.,.,.
Cc1cc(NC(=O)CSc2nc3cc(Cl)ccc3s2)no1,-5.2,1.9,1.4,-1.1,2.6,1.2,.,.,.,.
COc1ccc(Nc2nccc(-c3cccc(N)c3)n2)cc1,4.7,12.9*,2.1,0.8,34.1*,2.4,1.9,8.7*,21.3*,1.2
O=C(Nc1ccc(-c2nc3cccnc3s2)cc1)c1cccnc1Cl,2.1,7.9*,1.5,0.2,23.0*,3.7*,2.0,5.6*,24.1*,1.2
COc1ccc(C(=O)NNC(=S)NC(=O)c2cccs2)cc1,-2.0,1.1,-1.1,-1.2,0.6,-0.5,.,.,.,.
COc1ccc2[nH]c(C(=O)Nc3ccc(C)c(F)c3)cc2c1,3.8,-0.8,1.4,-0.4,3.1,0.1,.,.,.,.
CCOC(=O)c1c(C)oc2c1c(C(c1cccnc1)N1CCOCC1)c(O)c1ccccc12 (stereo not given),7.7,10.4*,4.9*,2.6*,13.5*,3.0,0.5,5.7*,7.9,0.4
CCC(CC)c1nnc(NC(=O)CCc2ccc(OC)cc2)s1,0.8,-3.0,1.1,-2.0,1.0,-0.4,.,.,.,.
CN1CCSc2ccc(C(=O)Nc3cccc(F)c3)cc21,1.1,10.9*,7.4*,2.0*,23.8*,3.8*,1.3,8.3*,24.5*,1.1
CCc1ccccc1NC(=O)CSc1nc2n[nH]c(C)c2c(=N)n1-c1ccc(OC)cc1,-3.9,-1.6,0.5,-1.4,-2.7,-0.5,.,.,.,.
Cc1cnc(-c2nc3ccccc3n2C(C(=O)NC(C)(C)C)c2ccccc2)cn1 (stereo not given),-3.4,0.1,.,-1.1,-2.5,1.0,.,.,.,.
COC(=O)CC1C(=O)NCCN1C(=O)NC1CCCCC1 (stereo not given),0.4,-2.1,-0.5,-1.3,-2.7,-0.6,.,.,.,.
Cc1ccccc1NC(=O)c1cc2ccccc2o1,5.7,7.7*,2.7,0.2,13.8*,2.2,1.3,9.2*,16.4*,0.6
O=C(NC(=S)Nc1ccc2c(c1)OCO2)c1ccccc1,6.0,8.7*,3.5,0.7,14.7*,1.6,1.7,6.1*,19.8*,1.1
NS(=O)(=O)c1ccc(CCNC(=O)CCNC(=O)c2ccco2)cc1,0.2,2.4,0.9,-0.1,0.2,0.3,.,.,.,.
O=C(Nc1ccc2c(c1)OCO2)c1ccccc1,7.2,9.3*,1.3,0.5,16.1*,2.0,1.0,4.3,17.5*,0.6
O=C(/C=C/c1ccco1)NC(=S)Nc1cc(-c2nc3ccccc3s2)ccc1Cl,1.1,11.7*,2.1,2.8*,14.8*,2.5,0.1,5.1,6.0,0.1
CC1=NC(=O)C(N=Nc2cccc(O)c2)N1c1ccccc1 (stereo not given),0.3,9.3*,2.2,0.2,14.2*,1.2,0.8,12.4*,16.3*,0.6
CC(C)(C)c1cc[n+](/C(C(=S)Nc2ccccc2F)=C(/[O-])c2ccc3c(c2)OCCO3)cc1,2.6,6.8*,2.1,0.4,13.8*,1.1,0.2,7.3*,6.1,0.1
Cc1ccc(Nc2n[nH]c(C)c2[N+](=O)[O-])cc1C,5.8,10.7*,3.7,1.0*,19.4*,4.4*,1.7,6.3*,21.8*,1.1
O=C(/C=C/c1ccccc1Cl)Nc1ccccc1,7.2,15.7*,.,2.6*,19.8*,2.8,2.5,16.2*,24.9*,1.2
SMILES,SMARCA2 act,hcDAF12 agonist,DAX1 inh-1,ssDAF12 agonist,hgDAF12 agonist,DAX1 inh-2,LXR ag,hcDAF12 conf,hgDAF12 conf,LXR ag 2
CN(C)C(/C=C/Nc1ccc(F)cc1F)=C(C#N)C#N,-1.2,-1.6,0.2,-1.8,0.0,0.6,.,.,.,.
CC(=O)Nc1ccc(S(=O)(=O)Nc2cc([N+](=O)[O-])ccc2C)cc1,-2.5,0.0,1.2,-0.9,1.0,-0.6,.,.,.,.
N#CCSc1nnc(-c2ccc3c(c2)OCO3)o1,2.4,-1.8,-0.2,-1.1,0.2,1.4,.,.,.,.
Cc1ccc(CNC(=O)Cn2nnc(C(=O)Nc3cc(C)ccc3C)c2N)cc1,-0.8,1.9,-0.1,-1.2,-0.7,-0.7,.,.,.,.
O=c1c(-c2ccc(Cl)cc2)[n+]([O-])c2ccccc2n1O,0.9,0.0,-0.6,-0.5,1.9,0.0,.,.,.,.
Cc1ccc2nc(NCc3ccccc3)c(C=NCc3cccnc3)c(=O)n2c1,-5.2,-1.3,1.0,-1.0,-1.9,-0.5,.,.,.,.
Cc1ccc2nc(-c3ccccn3)oc2c1,-1.2,11.6*,-0.2,2.8*,14.4*,3.4,1.3,15.4*,24.0*,0.9
CCOC(=O)N1CCN(S(=O)(=O)c2ccc(OC)c(OC)c2)CC1,-2.5,-0.3,-0.1,-0.4,0.5,-0.6,.,.,.,.
Cc1ccc(NC(=O)CSCc2ccco2)cc1,7.4,8.0*,0.7,1.3*,17.0*,-0.5,0.5,4.0,13.0*,0.4
CC(C)C(NS(=O)(=O)c1cccc(C(F)(F)F)c1)C(=O)N1CCc2ccccc2C1 (stereo not given),1.3,1.4,1.9,-1.2,-0.4,0.1,.,.,.,.
Oc1ccccc1-c1cc(-c2cccc(F)c2)n[nH]1,2.6,21.0*,2.7,2.4*,23.6*,4.4*,1.5,15.7*,27.2*,1.1
Cc1c(C(C)(C)C)sc(=NC(=O)c2ccccc2O)n1C,6.2,6.9*,2.2,0.1,14.2*,1.4,1.9,14.1*,15.5*,0.9
c1ccc(NC(=NCc2ccco2)c2ccccc2)cc1,-0.7,-0.4,0.8,-1.2,1.8,1.4,.,.,.,.
